TDP1 block = blocks human tyrosyl-DNA phosphodiesterase 1. hit rate 0.28% among 350,000. Potency, µM (series often up to 130 µM), inactives show at the highest dose activity change, negative = inhibition, most hits filed as inhibitors. Q9NUW8. AID 485290. recombinant TDP1, AlphaScreen DNA substrate cleavage; note: nearly all actives have a fitted effect of over 40% in size
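Compounds were preincubated with Tdp1 (1 nM final) for 15 min at room temperature before substrate (15 nM final) started a 5 min reaction; beads (10 ug/ml final) were then added for 10 min before AlphaScreen detection.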
TDP1 cell CPT = DT40-hTDP1 cell growth loss with CPT | chicken DT40 Tdp1-/-;hTDP1 cells + 20 nM CPT, ATP luminescence, 48 h | hit rate 12% among 420,000 | AID 686979 | Potency, µM (titrated, usually from 46.2 µM), for the others: at the highest dose activity change, negative = growth inhibition, hits mostly inhibitors; note: nearly all actives have a fitted effect of over 55% in size
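Chicken DT40 Tdp1-/- cells complemented with human TDP1, 400 cells/well, exposed to compounds plus 20 nM camptothecin for at least 48 h at 37 C; viability read as ATP content by CellTiter-Glo luminescence.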
GCN5L2 inh = inhibitors of human GCN5L2 histone acetyltransferase. Q92830. GCN5L2 HAT assay, ThioGlo1 CoA-SH fluorescence. Potency, µM (titrated, usually from 58.9 µM), inactives show top-dose activity change, negative = inhibition, usual class: inhibitors. hit rate 0.21% among 390,000
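Enzyme at 20nM final was mixed with library compounds for 15 min at room temperature. Peptide H3(1-25) at 75uM, acetyl-CoA at 70uM and ThioGlo1 at 50uM were then added. Plates were read immediately and after 20 min (Ex340nm/Em540nm).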
TDP1 cell noCPT = qHTS for Inhibitors of human tyrosyl-DNA phosphodiesterase 1 (TDP1): qHTS in cells in absence of CPT; DT40 Tdp1-/- hTDP1 cells, no CPT, ATP luminescence, 48 h; hit rate 15% among 420,000; Potency, µM (series often up to 46.2 µM), inactives show at the highest dose activity change, negative = growth inhibition, actives largely listed as inhibitors; AID 686978, 2013; note: nearly all actives have a fitted effect of over 55% in size
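Stably hTDP1-transfected Tdp1-null chicken DT40 cells were treated with library compounds minus camptothecin and grown for at least 48 hr at 37 °C, after which cellular ATP was quantified by luminescence.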
PLK1 PBD block = PLK1 (human) polo-box domain binding inhibition | P53350 | hit rate 2.8% among 360,000 | Potency, µM, without a hit: max response, negative = inhibition, usual class: inhibitors | Plk1 PBD binding of FITC phosphopeptide, fluorescence polarization; note: series mostly up to about 57 µM; nearly all actives have a fitted effect of over 65% in size
Target sequence (P53350 whole entry, looked up, the tested form may be a part): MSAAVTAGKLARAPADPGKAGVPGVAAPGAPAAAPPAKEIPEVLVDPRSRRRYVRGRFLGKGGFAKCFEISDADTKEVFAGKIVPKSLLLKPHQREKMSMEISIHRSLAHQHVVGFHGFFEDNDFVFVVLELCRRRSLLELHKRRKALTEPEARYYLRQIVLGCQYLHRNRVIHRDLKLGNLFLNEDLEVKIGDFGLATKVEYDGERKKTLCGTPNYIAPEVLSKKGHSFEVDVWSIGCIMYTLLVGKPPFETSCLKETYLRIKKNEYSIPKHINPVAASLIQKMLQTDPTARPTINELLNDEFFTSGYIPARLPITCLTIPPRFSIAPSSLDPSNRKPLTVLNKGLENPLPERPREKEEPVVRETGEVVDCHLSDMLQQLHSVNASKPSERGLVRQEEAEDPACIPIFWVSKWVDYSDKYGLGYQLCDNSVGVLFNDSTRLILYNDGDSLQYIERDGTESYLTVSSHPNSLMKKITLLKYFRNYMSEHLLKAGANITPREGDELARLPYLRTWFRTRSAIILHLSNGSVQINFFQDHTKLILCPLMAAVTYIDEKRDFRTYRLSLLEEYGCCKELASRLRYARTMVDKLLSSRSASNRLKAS
VDR inh = vitamin D3 receptor (human) inhibition | P11473 | VDR-SRC2-3 peptide fluorescence polarization, 2 h | Potency, µM, for the others: max response, negative = inhibition, most hits filed as inhibitors | hit rate 0.93% among 400,000
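VDR–SRC2-3 interaction, FP format. Cmpds 23 nl via pintool, brief spin, 2 h ambient incubation.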
Active calls of the source: *; [ ] = remark or other dose. A selection: hits, their analogues and other compounds. The true share with any hit is near 18%. Calls come from the whole dose curve; as a rule, active = well fitted curve in the direction sought with a large enough effect; inconclusive = small, poorly fitted or top-dose-only effect, or another doubt; inactive = no such curve, though single readings can be large; an effect the other way counts as inactive or inconclusive. % is set by controls: 0 for no effect and ±100 for the full control effect; potency is the fitted concentration of half-maximal effect.

What do the screens show for `CC1CCN(S(=O)(=O)c2ccc(Oc3ccc([N+](=O)[O-])cc3)cc2)CC1`?
TDP1 block: 1.0%; TDP1 cell CPT: 16.4µM*; GCN5L2 inh: -6.5%; TDP1 cell noCPT: 16.4µM*; PLK1 PBD block: -2.2%; VDR inh: 9.5%

How did Cc1ccc(NC(=O)c2ncn(CCCNCC(C)c3ccccc3)n2)cc1C (stereo unspecified) do in these assays?
TDP1 cell CPT: inconclusive; TDP1 cell noCPT: inconclusive; PLK1 PBD block: -6.2%; VDR inh: -17.1%

Results for O=C(CBr)c1ccc(Oc2ccc(C(=O)C[n+]3cccc(Br)c3)cc2)cc1 ?
TDP1 cell CPT: inconclusive; TDP1 cell noCPT: 15.8µM*

What do the screens show for `COC(=O)c1cccc(S(=O)(=O)N2CCC(NC(=O)NC34CC5CC(CC(C5)C3)C4)CC2)c1`?
TDP1 block: 4.1%; TDP1 cell CPT: 23.1µM*; GCN5L2 inh: -10.7%; TDP1 cell noCPT: 20.6µM*; PLK1 PBD block: 0.6%; VDR inh: -7.3%

Results for COc1cc(C(CCN2CCOCC2)c2c(OC)cc(OC)c3ccc(=O)oc23)cc(OC)c1OC (stereo unspecified) ?
TDP1 block: 11.2%; GCN5L2 inh: -19.1%; VDR inh: -0.7%

Results for Oc1c(C(c2ccccc2)N2CCCCC2)ccc2ccccc12 (stereo unspecified) ?
TDP1 cell CPT: 18.4µM*; TDP1 cell noCPT: inconclusive; PLK1 PBD block: 2.99µM*

What do the screens show for `O=C(CN1CCN(S(=O)(=O)c2ccccc2)CC1)Nc1ccc([N+](=O)[O-])cc1`?
TDP1 block: 11.3%; TDP1 cell CPT: 18.4µM*; GCN5L2 inh: 1.3%; TDP1 cell noCPT: 11.6µM*; PLK1 PBD block: -1.2%; VDR inh: 7.1%

How did CCOC(=O)/C(C)=N/NC(C)=O do in these assays?
TDP1 block: 5.0%; VDR inh: 5.8%

How did COc1ccc(/C=C2\Sc3ccc(C(=O)NC4CC4)cc3N(C)C2=O)cc1OC do in these assays?
TDP1 block: 6.9%; TDP1 cell CPT: inconclusive; GCN5L2 inh: -1.6%; TDP1 cell noCPT: inconclusive; PLK1 PBD block: -2.2%; VDR inh: 17.5%

How did CCCCCCCNC(=O)C1(CC2CC(c3ccc(Cl)cc3)=NO2)CCN(C(=O)C2(C)CC2)CC1 (stereo unspecified) do in these assays?
TDP1 cell CPT: inconclusive; GCN5L2 inh: -2.6%; TDP1 cell noCPT: 16.4µM*; PLK1 PBD block: 8.5%; VDR inh: -11.3%

How did CCOc1ccc(/C=N/NC(=O)c2c(C)n(C)c3ccc(OC)cc23)cc1 do in these assays?
TDP1 block: -0.6%; TDP1 cell CPT: 5.17µM*; GCN5L2 inh: 0.4%; TDP1 cell noCPT: 5.8µM*; PLK1 PBD block: 1.2%; VDR inh: -4.8%

Results for Cc1ccc(C)c(C(=O)NC(C)c2ccc(-n3ccnc3)cc2)c1 (stereo unspecified) ?
TDP1 block: 4.0%; TDP1 cell CPT: 5.8%; GCN5L2 inh: -4.8%; TDP1 cell noCPT: -18.7%; PLK1 PBD block: -2.9%; VDR inh: 2.6%

What do the screens show for `COc1ccc(-c2cn[nH]c2-c2ccc(OCC(=O)NN)cc2O)cc1OC`?
TDP1 cell CPT: 6.7%; GCN5L2 inh: -25.8%; TDP1 cell noCPT: inconclusive; PLK1 PBD block: 3.2%; VDR inh: 8.9%

How did O=C(CSc1nc2c([nH]c3ccccc32)c(=O)n1-c1ccccc1)N1CCOCC1 do in these assays?
TDP1 block: -1.0%; TDP1 cell CPT: -6.1%; GCN5L2 inh: -2.1%; TDP1 cell noCPT: -16.9%; PLK1 PBD block: -0.4%; VDR inh: -12.1%

What do the screens show for `Cn1c(=O)n(CC(=O)Nc2ccccc2)c2ccccc21`?
TDP1 block: 2.1%; TDP1 cell CPT: -16.1%; GCN5L2 inh: -3.0%; TDP1 cell noCPT: -19.4%; PLK1 PBD block: 0.8%; VDR inh: 18.1%

How did CC(C)n1c(=O)c2ccccc2n1Cc1cn(-c2ccccc2)nn1 do in these assays?
TDP1 cell CPT: -12.4%; TDP1 cell noCPT: inconclusive; PLK1 PBD block: -3.4%

Results for CCN(Cc1ccccc1)C(=O)CN1C(=O)COc2ccc(S(=O)(=O)N(CC)CC)cc21 ?
TDP1 block: 2.3%; TDP1 cell CPT: 23.1µM*; GCN5L2 inh: -4.7%; TDP1 cell noCPT: inconclusive; VDR inh: -7.7%

Results for O=C(O)c1cc(-c2ccc(/C=C3/SC(=S)N(Cc4ccccc4)C3=O)o2)ccc1Cl ?
TDP1 cell CPT: 21.9%; GCN5L2 inh: -10.6%; TDP1 cell noCPT: 16.2%; PLK1 PBD block: -4.6%; VDR inh: -20.4%

Results for COc1ccccc1C(=O)NNC(=S)NC(=O)c1cc(OC)c(OC)c(OC)c1 ?
TDP1 block: 9.2%; TDP1 cell CPT: 18.4µM*; GCN5L2 inh: 13.2%; TDP1 cell noCPT: 6.51µM*; PLK1 PBD block: -10.9%; VDR inh: -5.2%

How did CN(C)CCCN(Cc1ccccc1)C(=S)NCc1ccccc1 do in these assays?
TDP1 block: -3.0%; TDP1 cell CPT: -24.5%; GCN5L2 inh: -6.0%; TDP1 cell noCPT: inconclusive; PLK1 PBD block: -20.2%; VDR inh: -3.0%

Results for COC(=O)c1c(NC(=O)CN2C(=O)C(=O)N(CC(C)C)C2=O)sc2c1CCCCC2 ?
TDP1 block: 0.0%; TDP1 cell CPT: 1.7%; GCN5L2 inh: inconclusive; TDP1 cell noCPT: -9.6%; PLK1 PBD block: -6.2%; VDR inh: -11.7%

Results for Cc1ccc(-c2[nH]ncc2CNCc2ccc(CN(C)C)cc2)cc1 ?
TDP1 block: 0.2%; TDP1 cell CPT: 12.6µM*; TDP1 cell noCPT: 22.4µM*; VDR inh: -14.9%

Results for C[C@@H]1CN([C@H](C)CO)C(=O)Cc2cc(NC(=O)Cn3cnnn3)ccc2O[C@@H]1CN(C)Cc1ccc(Cl)c(Cl)c1 ?
TDP1 block: 5.6%; TDP1 cell CPT: 18.4µM*; GCN5L2 inh: -13.0%; TDP1 cell noCPT: inconclusive; PLK1 PBD block: -14.6%; VDR inh: -10.0%

How did C/C=C/C(=O)C[C@H]1CC[C@@H](C)[C@@H](CCO)O1 do in these assays?
TDP1 block: 2.5%; VDR inh: -8.0%

Results for COc1ccccc1CN(Cc1cc2cc3c(cc2[nH]c1=O)OCCO3)Cc1nnnn1Cc1ccco1 ?
TDP1 block: 6.2%; TDP1 cell CPT: 25.9µM*; GCN5L2 inh: inconclusive; TDP1 cell noCPT: inconclusive; PLK1 PBD block: inconclusive; VDR inh: inconclusive

Compound activity as filed in PubChem BioAssay.
